Test results published in PubChem BioAssay (Tox21).
Results filed as inconclusive are left out. Activity calls are given as the source filed them. Unless noted, calls follow the shape of the dose curve; as a rule, active = well fitted curve in the direction sought with a large enough effect in the repeat runs; inconclusive = weak or mixed curves; inactive = no such curve, though single readings can be large; an effect the other way counts as inactive or inconclusive.

What was measured:
[1] = qHTS assay to identify aromatase inhibitors - cell viability counter screen (AID 743084);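 also: cells stimulated with testosterone during compound exposure; nearly all actives have a fitted effect of over 55% in size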
[2] = biological target: Aryl hydrocarbon receptor (Homo sapiens) (UniProt P35869); assay: qHTS assay to identify small molecule that activate the aryl hydrocarbon receptor (AhR) signaling pathway (AID 743085);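 also: HG2L7.5c1 human HepG2 liver cells with stably integrated DRE-driven firefly reporter; series mostly up to about 70 µM; nearly all actives have a fitted effect of over 15% in size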
Summary of the method: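 Measured in HG2L7.5c1 cells: CellTiter-Fluor signal (30 min incubation, 37C) for viability, then luciferase luminescence (30 min, room temperature). Compound contact time was 24 h at 37C, following a 5 h pre-incubation.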

[3] = qHTS assay to identify small molecule that activate the aryl hydrocarbon receptor (AhR) signaling pathway - cell viability counter screen (AID 743086);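 also: HepG2 liver cells carrying the AhR DRE luciferase reporter; series mostly up to about 70 µM; nearly all actives have a fitted effect of over 45% in size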
Summary of the method: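 Cytotoxicity counter screen: CellTiter-Fluor signal (30 min, 37 C) in 4000 HepG2 cells/well carrying the DRE-luciferase reporter, following 24 h compound exposure at 37 C.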

[4] = biological target: Peroxisome proliferator-activated receptor gamma (Homo sapiens) (UniProt P37231); assay: qHTS assay to identify small molecule agonists of the peroxisome proliferator-activated receptor gamma (PPARg) signaling pathway (AID 743094; active = well fitted activation curve with a large enough effect in the signal ratio in the repeat runs, not every such curve was filed as active; the % refers to the signal ratio)
Summary of the method: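 Fluorescence-based beta-lactamase readout in HEK293H PPARg UAS-bla cells after 17 h compound exposure (37C) and 1 h B/G FRET substrate incubation at room temperature.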

[5] = biological target: Peroxisome proliferator-activated receptor gamma (Homo sapiens) (UniProt P37231); assay: qHTS assay to identify small molecule antagonists of the peroxisome proliferator-activated receptor gamma (PPARg) signaling pathway (AID 743191; calls by dose curve; also: series mostly up to about 63 µM; nearly all actives have a fitted effect of over 30% in size)
Summary of the method: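 Beta-lactamase reporter under UAS control in HEK293H PPARg-bla cells; compound treatment 17 h at 37C. Read-out: fluorescence intensity after 1 h room-temperature incubation with LiveBLAzer B/G FRET substrate.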

[6] = qHTS assay to identify small molecule antagonists of the peroxisome proliferator-activated receptor gamma (PPARg) signaling pathway - cell viability counter screen (AID 743194); also: nearly all actives have a fitted effect of over 55% in size
Summary of the method: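 Viability was measured as CellTiter-Glo luminescence in GeneBLAzer PPARg UAS-bla HEK293H cells. These cells had been exposed 17 h at 37 C to compounds together with rosiglitazone at 50 nM final, with the beta-lactamase readout taken in the same wells.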

[7] = qHTS assay for small molecule agonists of the antioxidant response element (ARE) signaling pathway (AID 743202; active = well fitted activation curve with a large enough effect in the signal ratio in the repeat runs, not every such curve was filed as active; the % refers to the signal ratio)
Summary of the method: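 Beta-lactamase reporter activity, read as fluorescence intensity, reflects ARE/Nrf2 pathway induction in HepG2 cells after 16 h compound exposure at 37 C; substrate loading was 2 h at room temperature.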

[8] = qHTS assay for small molecule agonists of the antioxidant response element (ARE) signaling pathway - cell viability counter screen (AID 743203; calls by dose curve; also: nearly all actives have a fitted effect of over 55% in size)
Summary of the method: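 Parallel cytotoxicity read-out for the ARE-bla screen: HepG2 reporter cells, 16 hrs with compounds, then CellTiter-Glo luminescence.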

[9] = qHTS assay for small molecule activators of the heat shock response signaling pathway - cell viability counter screen (AID 743209); also: nearly all actives have a fitted effect of over 50% in size
Summary of the method: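 To flag cytotoxic compounds, HSE-bla HeLa cells plated at 1500 cells/well were dosed for 5 h at 37 C, followed by the reporter FRET read and then CellTiter-Glo, with luminescence recorded 30 min after reagent addition.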

[10] = qHTS assay for small molecule activators of the heat shock response signaling pathway (AID 743210; active = well fitted activation curve with a large enough effect in the signal ratio in the repeat runs, with a control signal flat, not every such curve was filed as active; the % refers to the signal ratio;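 also: HeLa cells with beta-lactamase reporter driven by heat shock elements; series mostly up to about 63 µM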)
Summary of the method: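 Fluorescence from a cleaved B/G FRET substrate (2.5 h, room temp) reports HSE-driven beta-lactamase in HeLa cells treated 5 h at 37 C with DMSO-dissolved compounds.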

Measured: Potency

Aryl hydrocarbon receptor (Homo sapiens), sequence (P35869 whole entry, looked up): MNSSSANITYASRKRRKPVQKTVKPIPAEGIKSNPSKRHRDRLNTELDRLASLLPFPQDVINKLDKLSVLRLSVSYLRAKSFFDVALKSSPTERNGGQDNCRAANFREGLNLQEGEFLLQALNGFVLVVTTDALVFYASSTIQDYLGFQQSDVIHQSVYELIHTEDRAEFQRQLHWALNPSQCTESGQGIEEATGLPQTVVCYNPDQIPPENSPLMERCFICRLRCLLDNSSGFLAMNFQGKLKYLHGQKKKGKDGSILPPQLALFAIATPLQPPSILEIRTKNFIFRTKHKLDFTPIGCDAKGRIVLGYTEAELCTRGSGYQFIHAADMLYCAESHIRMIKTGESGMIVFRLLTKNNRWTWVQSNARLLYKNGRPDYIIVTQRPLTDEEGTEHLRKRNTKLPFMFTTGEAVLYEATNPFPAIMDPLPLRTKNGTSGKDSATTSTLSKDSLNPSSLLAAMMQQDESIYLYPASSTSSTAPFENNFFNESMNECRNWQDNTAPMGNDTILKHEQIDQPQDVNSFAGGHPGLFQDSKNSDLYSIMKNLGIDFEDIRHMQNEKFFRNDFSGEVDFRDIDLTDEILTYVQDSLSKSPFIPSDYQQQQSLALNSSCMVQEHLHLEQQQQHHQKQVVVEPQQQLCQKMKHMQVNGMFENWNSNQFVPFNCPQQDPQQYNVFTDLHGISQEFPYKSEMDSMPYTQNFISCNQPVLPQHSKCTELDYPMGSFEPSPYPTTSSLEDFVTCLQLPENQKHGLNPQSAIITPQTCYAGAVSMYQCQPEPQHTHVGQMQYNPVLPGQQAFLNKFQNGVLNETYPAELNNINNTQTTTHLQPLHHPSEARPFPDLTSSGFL
Peroxisome proliferator-activated receptor gamma (Homo sapiens), sequence (P37231 whole entry, looked up): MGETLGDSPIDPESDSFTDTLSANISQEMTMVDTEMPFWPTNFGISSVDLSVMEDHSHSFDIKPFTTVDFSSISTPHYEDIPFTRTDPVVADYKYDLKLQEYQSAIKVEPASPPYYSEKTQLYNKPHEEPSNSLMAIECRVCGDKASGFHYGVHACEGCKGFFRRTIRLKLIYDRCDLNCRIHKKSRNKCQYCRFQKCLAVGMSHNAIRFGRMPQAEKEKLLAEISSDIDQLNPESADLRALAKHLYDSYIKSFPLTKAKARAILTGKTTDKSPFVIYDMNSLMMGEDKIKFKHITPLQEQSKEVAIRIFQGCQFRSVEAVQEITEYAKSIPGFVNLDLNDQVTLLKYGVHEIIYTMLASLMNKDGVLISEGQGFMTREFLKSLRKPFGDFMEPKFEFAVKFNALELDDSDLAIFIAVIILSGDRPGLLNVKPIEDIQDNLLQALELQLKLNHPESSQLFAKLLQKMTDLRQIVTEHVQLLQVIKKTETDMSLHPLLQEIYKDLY

CC(=O)C(C)O (configuration not stated)
inactive: [1] | [2] | [3] | [4] | [5] | [6] | [7] | [8] | [9] | [10]

CN1C[C@@H]2C[C@H]1CN2c1cc2c(cc1F)c(=O)c(C(=O)O)cn2C1CC1
inactive: [1] | [2] | [3] | [4] | [5] | [6] | [7] | [8] | [9] | [10]

OCCN1CCOCC1
inactive: [1] | [2] | [3] | [4] | [5] | [6] | [7] | [8] | [9] | [10]

CC(=O)O[C@H]1C[C@@H]2CC[C@@]1(C)C2(C)C
inactive: [1] | [2] | [3] | [4] | [5] | [6] | [7] | [8] | [9]

CCCCCCC1(C)CCC(=O)O1 (configuration not stated)
inactive: [1] | [2] | [3] | [4] | [5] | [6] | [7] | [8] | [9] | [10]

CCC(C)C(C)=O (configuration not stated)
inactive: [1] | [2] | [3] | [4] | [5] | [6] | [7] | [8] | [9] | [10]

CO[Si](CCCn1c(=O)n(CCC[Si](OC)(OC)OC)c(=O)n(CCC[Si](OC)(OC)OC)c1=O)(OC)OC
inactive: [1] | [2] | [3] | [4] | [5] | [6] | [7] | [8] | [9] | [10]

Cc1ccc(N)cc1S(=O)(=O)O
inactive: [1] | [2] | [3] | [4] | [5] | [6] | [7] | [8] | [9] | [10]

Cc1cc(C)c(C(=O)O)c(C)c1
inactive: [1] | [2] | [3] | [4] | [5] | [6] | [7] | [8] | [9]

O=C(O)[C@H](O)c1ccccc1
inactive: [1] | [2] | [3] | [4] | [5] | [6] | [7] | [8] | [9] | [10]

CN1CCOC(c2ccccc2)c2ccccc2C1 (configuration not stated)
inactive: [1] | [2] | [3] | [4] | [5] | [6] | [7] | [8] | [9]

CC1=NN(c2ccc(S(=O)(=O)O)cc2)C(=O)C1
inactive: [1] | [2] | [3] | [4] | [5] | [6] | [7] | [8] | [9] | [10]

O=C(CCCCC(=O)Nc1c(I)cc(I)c(C(=O)O)c1I)Nc1c(I)cc(I)c(C(=O)O)c1I
inactive: [1] | [2] | [3] | [4] | [5] | [6] | [7] | [8] | [9] | [10]

COC(C)(OC)OC
inactive: [1] | [2] | [3] | [4] | [5] | [6] | [7] | [8] | [9] | [10]

CC(O)CC(C)O (configuration not stated)
inactive: [1] | [2] | [3] | [4] | [5] | [6] | [7] | [8] | [9] | [10]

Cc1c(C(=O)c2c[nH]n(C)c2=O)ccc(S(C)(=O)=O)c1C1=NOCC1
inactive: [1] | [2] | [3] | [4] | [5] | [6] | [7] | [8] | [9] | [10]

CCCCC1CCC(O)CC1 (configuration not stated)
inactive: [1] | [2] | [3] | [4] | [5] | [6] | [7] | [8] | [9] | [10]

CCCSSCCC
inactive: [1] | [2] | [3] | [4] | [5] | [6] | [7] | [8] | [9]

NCCOCCN
inactive: [1] | [2] | [3] | [4] | [5] | [6] | [7] | [8] | [9] | [10]

CC(=O)CCC1=C(C)CCCC1(C)C
inactive: [1] | [2] | [3] | [4] | [5] | [6] | [7] | [8]

CNCCS(=O)(=O)O
inactive: [1] | [2] | [3] | [4] | [5] | [6] | [7] | [8] | [9] | [10]

CC(=O)OC1CCCCC1C(C)(C)C (configuration not stated)
inactive: [1] | [2] | [3] | [4] | [5] | [6] | [7] | [8] | [9] | [10]

CO[C@@]1(NC(=O)Cc2cccs2)C(=O)N2C(C(=O)O)=C(COC(N)=O)CS[C@@H]21
inactive: [1] | [2] | [3] | [4] | [5] | [6] | [7] | [8] | [9]

CC1(C)Cc2cccc(N)c2O1
inactive: [1] | [2] | [3] | [4] | [5] | [6] | [7] | [8] | [9] | [10]

CC(=O)c1cc(C)oc1C
inactive: [1] | [2] | [3] | [4] | [5] | [6] | [7] | [8] | [9]
